Results published in PubChem BioAssay AID720514 (Broad Institute, 2013).
Among all 2,100 compounds or so, about 300 (14%) were called active. About 2% were inconclusive and are not listed.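 The calls were made as follows: active = every replicate test run called active, with the signal falling and half-maximal concentration within twice the top valid dose; inconclusive = the replicate test runs disagree in their calls; inactive = every test run inactive, including effects in the opposite direction.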 Only a sample is shown. Results with a measured potency or affinity are listed apart.

Test: reduced cellular PGC1a acetyl-lysine signal – cell-based, cherry-picked samples, dose response (AID 720514);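 also: actives lower the acetylation signal so they count as inhibitors of PGC1a acetylation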
Conditions: U2OS PGC1a acetylation, AlphaLISA, overnight; series mostly up to 19.5 µM

outcome, inactive:
CCC(C)(C)n1nnnc1C(c1ccccc1OC)N1CCSCC1 (centres undefined)
CC(NS(=O)(=O)c1ccccc1Cl)C1CC2CCC1C2 (centres undefined)
C/C=C(/C)C(=O)O[C@@H]1c2cc(OC)c(OC)c(OC)c2-c2c(cc3c(c2OC)OCO3)C[C@H](C)[C@]1(C)O
O=C(CCc1nc2ccccc2c(=O)[nH]1)Nc1ccc(N2CCCCC2)cc1
Cn1ncc(C(=O)Nc2ccc(Cl)cc2)c1C(F)(F)F
COc1cccc(N(CC(=O)NCc2cccnc2)S(C)(=O)=O)c1
O=C(CCCCCN1C(=O)c2cccc3cccc(c23)C1=O)NCc1cccnc1
O=C(NCc1cccnc1)c1ccc(NC(=O)c2ccc(Br)cc2)cc1
O=C(Cc1ccc(Cl)cc1)c1c[nH]c(C(=O)NCc2cccnc2)c1
O=C(NCc1ccccc1)C1Cc2c(-c3ccc(Cl)cc3)ccnc2O1 (centres undefined)
O=C(CCCc1nc(-c2ccccc2Cl)no1)NCc1cccnc1
CN(C)CC(O)c1ccc(C=Cc2ccc(Cl)cc2)cc1 (centres undefined)
CC(=O)Nc1ccc(NC(=O)CN(c2cccc([N+](=O)[O-])c2)S(C)(=O)=O)cc1
COc1ccc(CCn2c(-c3ccc(OC)cc3)nc3c(c(=O)c4ccccc4n3C)c2=O)cc1
COc1ccccc1/C=C1\SC(=O)N(CCC(=O)NCCCn2ccnc2)C1=O
CCN(CC)C(=O)CSc1nnc2nnc3cc(Cl)ccc3n12
COc1ccccc1NC(=O)c1ccc(NC(=O)CNC(=O)c2ccc(OC)c(OC)c2)cc1
COC(=O)c1ccc(NC(=O)c2cccnc2)cc1
COc1ccc(-c2csc3nc(C)nc(N4CCC(C)CC4)c23)cc1OC
COc1ccc(Nc2nnc(-c3ccc(C(N)=O)cc3)c3ccccc23)cc1
COc1ccc(Nc2nnc(C)c3ccccc23)cc1
O=C(Cc1ccccc1)Nc1cccc(-c2nc3ncccc3o2)c1
CC1CC(NS(=O)(=O)c2cccs2)CC(C)(C)C1 (centres undefined)
COc1ccc(Nc2nc(N)c(C(=O)c3ccc(OC)cc3)s2)cc1
Nc1c(C(=O)Nc2ccccc2)sc2ncc([N+](=O)[O-])cc12
OC1CCCC1NCc1ccnc2cc(Cl)ccc12 (centres undefined)
Cc1ccc(Nc2nnc(C)c3ccccc23)c(C)c1
COc1ccc(OC)c(C(=O)/C=C/c2ccccc2C(F)(F)F)c1
C[C@@H]1CN([C@H](C)CO)C(=O)c2c(c3ccccc3n2C)-c2ccccc2CO[C@@H]1CN(C)C(=O)Nc1cccc(C(F)(F)F)c1
COc1cc(-c2cnc3c(NC(C)=O)cc(-c4ccccc4CN(C)C)cn23)cc(OC)c1OC
Cn1c(CN2CCCC2)nc2cc(NC(=O)COc3ccc(Cl)cc3)ccc21
C=CCS(=O)(=O)c1nc2ccccc2s1
Cc1cc(C)nc(NC(=O)c2c(-c3ccccc3Cl)noc2C)n1
COc1cc(-c2nnn(CC#N)n2)ccc1OCc1ccccc1
COc1ccc(-c2cc(-c3ccccc3O)[nH]n2)cc1OC
O=C(C1CCC1)N1CCN(S(=O)(=O)c2ccccc2)CC1
COc1ccccc1NC(=O)N1C[C@@H]2N[C@H](C1)C2c1ccc(/C=C/c2ccccc2)cc1 (some centres undefined)
O=C(Nc1ccccc1)C1=C[C@@H](c2ccc(C(F)(F)F)cc2)C[C@@H](OCc2ccc(CO)cc2)O1
COC(=O)C[C@H]1c2cc(C(F)(F)F)ccc2S(=O)(=O)N1Cc1ccc(OC)cc1
Cc1nnc(NCc2ccccc2)c2ccccc12
O=C(CC1CC1)N[C@H]1CC[C@H](CCNS(=O)(=O)c2ccc(Cl)cc2)O[C@H]1CO
CC(=O)c1cc(-c2ccccc2)n(CCC(=O)NC2CCCCC2)c1C
O=C(c1cc(C2CC2)on1)N1CCCC(N2CCN(c3cccc(C(F)(F)F)c3)CC2)C1 (centres undefined)
COc1cc2cc(-c3ccc(O)cc3O)nc(C)c2cc1OC
Cc1ccc(C(=O)N2CCN(c3ccc(NC(=O)c4ccc(Br)o4)cc3)CC2)cc1
O=C(Cc1ccccc1)N1CCN(c2ccc([N+](=O)[O-])cc2)CC1
O=C(CN1CCC(n2nnc3cc(F)ccc32)CC1)NCc1ccco1
C[C@@H]1CN([C@@H](C)CO)C(=O)c2c(c3ccccc3n2C)-c2ccccc2CO[C@@H]1CN(C)C(=O)Nc1ccc(F)cc1
Cc1cc(C)c2nc(N(CCCN(C)C)C(=O)c3ccc(S(=O)(=O)N4CCCCCC4)cc3)sc2c1
CN1c2ccccc2C2(C)CCCC3=Cc4cccc([N+](=O)[O-])c4OC312 (centres undefined)
Cc1cccc(C(=O)Nc2ccc(C(=O)/C=C/c3cccnc3)cc2)c1
O=C(Cc1ccccc1)Nc1ccc(NC(=O)c2cccs2)cc1
O=C(CS(=O)CC(=O)Nc1cccc2c1CCCC2)Nc1ccc(F)cc1 (centres undefined)
Clc1ccc(-c2nnc(-c3ccccc3)nc2N2CCSCC2)cc1
CNC(=O)c1nnsc1S(=O)c1ccc(Cl)cc1 (centres undefined)
Nc1c(C(=O)Nc2ccccc2)c2nc3ccccc3nc2n1CCCN1CCOCC1
CC(=O)NC(c1cccc(F)c1)c1nc(-c2cccc(C(C)C)c2)cs1 (centres undefined)
COc1cc2nc(SCc3c(C)noc3C)n(CCC3=CCCCC3)c(=O)c2cc1OC
c1ccc(N2CCN(c3ccccc3)C2c2ccncc2)cc1
CCC(CC)C(=O)c1c[nH]c(C(=O)NCc2ccccc2)c1
CCOC(=O)C1CCCN(S(=O)(=O)c2ccc3c(c2)NC(=O)CO3)C1 (centres undefined)
CCOc1ccc2c(c1)C(C)=CC(C)(C)N2S(=O)(=O)c1ccc(C)cc1
O=C1CC(Sc2nnc(-c3ccccc3O)o2)C(=O)N1c1ccccc1 (centres undefined)
CCOC(=O)c1[nH]c(C)c(C(=O)Nc2cc(OC)ccc2OC)c1C
CC(=O)c1ccc(N2CCN(c3ccc(S(=O)(=O)NCCN(C)C)cc3[N+](=O)[O-])CC2)cc1
CC(=O)c1ccc(N2CCN(c3ccc(S(=O)(=O)NCCCN(C)C)cc3[N+](=O)[O-])CC2)cc1
Cc1c(C(=O)NCCSCc2c(F)cccc2Cl)cnn1-c1ccc(Cl)cc1
CC1CN(S(=O)(=O)c2ccc(C(=O)NCCCn3ccnc3)cc2)CC(C)O1 (centres undefined)
O=C(c1cccc([N+](=O)[O-])c1)N1CCc2ccccc21
CCN(CC)CC(=O)N1c2ccccc2CCc2ccc(NC(=O)c3cc(OC)c(OC)c(OC)c3)cc21
CC(C)(C)c1ccc(NC(=O)N2CCN(c3ccc([N+](=O)[O-])cn3)CC2)cc1
C[C@@H]1CCCCO[C@@H](CN(C)Cc2ccc(Cl)c(Cl)c2)[C@H](C)CN([C@@H](C)CO)C(=O)c2cc(NC(=O)CCC(F)(F)F)ccc2O1
Cc1ccc(S(=O)(=O)Nc2ccc3c(c2)C(=O)N([C@@H](C)CO)C[C@@H](C)[C@H](CN(C)C(=O)Nc2cccc4ccccc24)OCCCC[C@H](C)O3)cc1
C[C@@H]1CN([C@H](C)CO)C(=O)c2cc(N(C)C)ccc2O[C@@H](C)CCCCO[C@H]1CN(C)C(=O)Cc1ccccc1
C[C@@H]1CCCCO[C@@H](CN(C)CC2CC2)[C@H](C)CN([C@H](C)CO)C(=O)c2cc(NS(=O)(=O)c3ccccc3)ccc2O1
CNC[C@H]1OCCCC[C@@H](C)Oc2ccc(NS(=O)(=O)c3ccccc3)cc2C(=O)N([C@H](C)CO)C[C@@H]1C
Cc1noc(C)c1S(=O)(=O)Nc1ccc2c(c1)C(=O)N([C@@H](C)CO)C[C@@H](C)[C@@H](CN(C)Cc1ccc3c(c1)OCO3)OCCCC[C@@H](C)O2
Cc1noc(C)c1S(=O)(=O)Nc1ccc2c(c1)C(=O)N([C@H](C)CO)C[C@H](C)[C@H](CN(C)C(=O)c1ccncc1)OCCCC[C@@H](C)O2
O=C(OCc1nc2ccsc2c(=O)[nH]1)c1cccc(S(=O)(=O)N2CCOCC2)c1
NCC[C@H]1CC[C@@H](NC(=O)C2CCCCC2)[C@@H](CO)O1
O=C(C[C@H]1CC[C@H]2[C@@H](COC[C@@H](O)CN2C(=O)c2cc(Cl)cc(Cl)c2)O1)N1CCc2ccccc2C1
COc1ccc(NC(=O)Cn2ncc(Cl)c(Cl)c2=O)cc1S(=O)(=O)N1CCOCC1
CCc1nnc(NC(=O)Cc2ccc(S(=O)(=O)N3CCCCC3)cc2)s1
N#Cc1ccccc1COC(=O)c1ccc2c(c1)OCCO2
Fc1ccc(-c2nn3c(C4COc5ccccc5O4)nnc3s2)cc1 (centres undefined)
COc1ccc2c(c1)C(C)=CC(C)(C)N2S(=O)(=O)c1ccc(Br)cc1
OC(COc1ccc(CNCCc2ccc(C(F)(F)F)cc2)cc1)CN1CCCCC1 (centres undefined)
CC1(C)CC(=O)C2=C(C1)Nc1ccccc1N1C(=O)c3ccccc3C21 (centres undefined)
O=C(NCc1csc(-c2cccs2)n1)c1cccc(Cl)c1
CN1OC(COC(=O)c2ccccc2)CC1c1ccccc1 (centres undefined)
CCC(=O)Nc1ccc(C(=O)Cn2ncc(Cl)c(Cl)c2=O)cc1
O=S(=O)(c1ccccc1)N(CC(F)(F)F)c1ccc(C(O)(C(F)(F)F)C(F)(F)F)cc1
COc1ccc(NC(=O)C2(C)Cc3c(-c4cccc(NC(C)=O)c4)ccnc3O2)cc1 (centres undefined)
CCOC(=O)C1=CC[C@@H](c2ccccc2)N(S(=O)(=O)c2ccc(C)cc2)[C@H]1c1cccc(OC)c1
